{"source": "ChEMBL document CHEMBL3988442", "about": "“University of Dundee, Small-Polar-MMV Screening Library” (2021)", "note": "Among all 48,000 compounds or so, about 13,000 (27%) showed an effect of 50% or more. This is one part of the list."}
{"system": "Wolbachia pipientis", "experiment": "Anti-Wolbachia Cell-Based Screen", "format": "functional", "design": "scale not given: in the data most compounds retested in dose-response had high values", "conditions": "5 µM", "units": {"Percent Effect": "%"}}
{"molecule": "COc1cccc(OCC2CCCN(C(=O)c3ncoc3C3CC3)C2)c1", "note": "(configuration not stated)", "Percent Effect": -37.79}
{"molecule": "CC(C(=O)N1CCCC1)N1CCC(c2nccn2CC2CCC2)CC1", "note": "(configuration not stated)", "Percent Effect": -1.675}
{"molecule": "C[C@@H]1CN(Cc2nc(C(N)=O)no2)CC[C@@]1(O)C1CCOCC1", "Percent Effect": -5.887}
{"molecule": "Cc1nn(C)c2nc(N3CCNC(=O)C3C(C)C)sc12", "note": "(configuration not stated)", "Percent Effect": -3.724}
{"molecule": "CSc1c[nH]nc1NS(=O)(=O)c1cc(F)ccc1Cl", "Percent Effect": 16.47}
{"molecule": "O=C(CCc1ccco1)Nc1ccc(Br)cn1", "Percent Effect": -1.221}
{"molecule": "CCCc1ccc(CN2CCN(c3ncccn3)[C@@H]3CS(=O)(=O)C[C@@H]32)o1", "Percent Effect": -1.361}
{"molecule": "N#Cc1ccc(F)c(CNC(=O)NCCC(=O)NC2CCCC2)c1", "Percent Effect": 6.795}
{"molecule": "CCc1nc(C)c(C2CC(=O)Nc3c2c(C(C)(C)C)nn3C)[nH]1", "note": "(configuration not stated)", "Percent Effect": -1.206}
{"molecule": "Cc1cnn(CC2CN(Cc3csc(C4CCCC4)n3)CCO2)c1", "note": "(configuration not stated)", "Percent Effect": 109.2}
{"molecule": "COc1nn(C)cc1C(=O)NCC(=O)NCc1cccnc1", "Percent Effect": -2.836}
{"molecule": "CN(Cc1cccs1)C(=O)CN1CCCC1Cn1cncn1", "note": "(configuration not stated)", "Percent Effect": 4.485}
{"molecule": "COCc1nc(C(=O)N2CCCC(n3ccnc3C)C2)cs1", "note": "(configuration not stated)", "Percent Effect": 95.68}
{"molecule": "Cc1nn(C)c(C)c1CN(Cc1cccn1-c1ccccn1)C(C)C", "Percent Effect": -9.247}
{"molecule": "Cc1c(Cl)ccc2ccc(NC(CO)CO)nc12", "Percent Effect": -19.83}
{"molecule": "Cc1nc(CN2CCC3(CC2)CCN(C(=O)c2cscn2)C3)cs1.O=C(O)C(F)(F)F", "Percent Effect": -22.9}
{"molecule": "O=C(NCCO)C1(Cc2cc(-c3ccc(F)cc3F)no2)CCOCC1", "Percent Effect": -8.546}
{"molecule": "Cc1nc(CN(C)C(=O)c2cccc(CC3CCNCC3)c2)no1", "Percent Effect": -18.2}
{"molecule": "COc1ncccc1CN1Cc2nccn2CC(Cn2cccn2)C1", "note": "(configuration not stated)", "Percent Effect": 99.64}
{"molecule": "Cc1nccc(C2CN(S(=O)(=O)N(C)C)C2)n1", "Percent Effect": 92.05}
{"molecule": "O=C1CN(Cc2nnc(-c3ccc(Cl)cc3)o2)CCN1", "Percent Effect": -10.36}
{"molecule": "CC(C)(C)n1cc(CNc2ccc(CNS(C)(=O)=O)cc2)cn1", "Percent Effect": 115}
{"molecule": "CC(C)Cc1noc(CN2CCC(C(=O)NCC3CCCO3)CC2)n1", "note": "(configuration not stated)", "Percent Effect": 11.96}
{"molecule": "CC(C)NC(=O)Nc1ccc(CS(C)(=O)=O)cc1", "Percent Effect": 125.1}
{"molecule": "O=C(Nc1cccc2c1CCCC2)c1cccnc1N1CCCNCC1", "Percent Effect": 136.8}
{"molecule": "CC(=O)N1CCC(C(=O)NC2CC(C)(C)Oc3cc(C)ccc32)CC1", "note": "(configuration not stated)", "Percent Effect": -7.853}
{"molecule": "O=C(c1cncs1)N1CCOCC(Cc2ccncn2)C1", "note": "(configuration not stated)", "Percent Effect": 102.2}
{"molecule": "CCOc1ccnc(N2CCN(C(=O)c3cccnc3O)CC2)n1", "Percent Effect": -0.2095}
{"molecule": "Cc1ccc(CN2C[C@@H]3[C@@H](C(=O)N4CCCC4)CCS(=O)(=O)[C@@H]3C2)cc1.O=C(O)C(F)(F)F", "Percent Effect": -5.739}
{"molecule": "COc1ccc(Cl)cc1-n1c(COC(C)C)n[nH]c1=O", "Percent Effect": 9.918}
{"molecule": "CCC(=O)NC1CCCN(Cc2ccc(-n3ccnc3)cc2)C1", "note": "(configuration not stated)", "Percent Effect": 12}
{"molecule": "CCNC(=O)C(C)NC(=O)Nc1ccccc1Cl", "note": "(configuration not stated)", "Percent Effect": -14.58}
{"molecule": "N#CCCN(CCC#N)C(=O)COC1CCCCC1", "Percent Effect": -15.39}
{"molecule": "CCn1cc(NC(=O)C2CCN(Cc3noc(C4CC4)n3)CC2)cn1", "Percent Effect": 113.1}
{"molecule": "CNC(=O)CNC(=O)Nc1ccc(Br)c(F)c1", "Percent Effect": -1.14}
{"molecule": "CCCc1ccc(CN2CCN(C(=O)NCC)[C@H]3CS(=O)(=O)C[C@H]32)o1", "Percent Effect": -11.9}
{"molecule": "O=C1C(N2CCOCC2)CCCN1Cc1cccc(C(F)(F)F)c1", "note": "(configuration not stated)", "Percent Effect": 85.07}
{"molecule": "CS(=O)(=O)N1CCCC12CCN(Cc1nccs1)C2.O=C(O)C(F)(F)F", "note": "(configuration not stated)", "Percent Effect": -1.689}
{"molecule": "O=C(NCC1CC1)c1nc(COc2ccc3c(c2)OCO3)no1", "Percent Effect": 5.191}
{"molecule": "CCOC(=O)C(C)Nc1cccc(COCc2ccco2)c1", "note": "(configuration not stated)", "Percent Effect": 114.3}
{"molecule": "CCc1nccn1CCC(=O)N1C[C@H]2CC[C@@H]1CN(C(=O)N(C)C)C2", "Percent Effect": -6.839}
{"molecule": "O=c1c2c(ncn1CCCO)nc1n2CCC1", "Percent Effect": -24.45}
